Measurements from paper PMC9911399, “Two distinct binding modes provide the RNA-binding protein RbFox with extraordinary sequence specificity”.
Substitutions are numbered along the chain they refer to; changes in the protein carry UniProt numbers. The full ranking holds about 16,000 sequences; the median of “ka relative to ugcaugu” is about 0.0091, and the highest 2% start at about 0.032. The sample as a whole holds a higher share of the highest values than the screen did.

T1: RBFOX1 RRM (Homo sapiens, UniProt Q9NWB1 109-208)
T1 sequence: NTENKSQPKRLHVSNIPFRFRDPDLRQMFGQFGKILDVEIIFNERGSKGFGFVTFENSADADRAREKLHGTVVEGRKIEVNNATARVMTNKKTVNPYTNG

B1: CAUGUGG (DNA:RNA)
RNA: GGGAGACCGGAAUUCAGAUUGUCCCAUGUGGUUAAAUCCCGUCGUAGCCACCA
DNA 1: CAATCTGAATTCCGGTCTCCC
DNA 2: TGGTGGCTACGACGGGATT
B2: GCUACAC (DNA:RNA)
RNA: B1 RNA with C25G, A26C, G28A, U29C, G30A, G31C
DNA 1: CAATCTGAATTCCGGTCTCCC
DNA 2: TGGTGGCTACGACGGGATT
B3: CAAUAAC (DNA:RNA)
RNA: B1 RNA with U27A, G28U, U29A, G30A, G31C
DNA 1: CAATCTGAATTCCGGTCTCCC
DNA 2: TGGTGGCTACGACGGGATT
B4: CGAGGGG (DNA:RNA)
RNA: B1 RNA with A26G, U27A, U29G
DNA 1: CAATCTGAATTCCGGTCTCCC
DNA 2: TGGTGGCTACGACGGGATT
B5: AAUAUAG (DNA:RNA)
RNA: B1 RNA with C25A, G28A, G30A
DNA 1: CAATCTGAATTCCGGTCTCCC
DNA 2: TGGTGGCTACGACGGGATT
B6: GCUGCUA (DNA:RNA)
RNA: B1 RNA with C25G, A26C, U29C, G30U, G31A
DNA 1: CAATCTGAATTCCGGTCTCCC
DNA 2: TGGTGGCTACGACGGGATT
B7: UGCUGGA (DNA:RNA)
RNA: B1 RNA with C25U, A26G, U27C, G28U, U29G, G31A
DNA 1: CAATCTGAATTCCGGTCTCCC
DNA 2: TGGTGGCTACGACGGGATT
B8: UGAGUCU (DNA:RNA)
RNA: B1 RNA with C25U, A26G, U27A, G30C, G31U
DNA 1: CAATCTGAATTCCGGTCTCCC
DNA 2: TGGTGGCTACGACGGGATT
B9: UGGAAUC (DNA:RNA)
RNA: GGGAGACCGGAAUUCAGAUUGUCCUGGAAUCUUAAAUCCCGUCGUAGCCACCA
DNA 1: CAATCTGAATTCCGGTCTCCC
DNA 2: TGGTGGCTACGACGGGATT
B10: UGGAGGC (DNA:RNA)
RNA: B9 RNA with A29G, U30G
DNA 1: CAATCTGAATTCCGGTCTCCC
DNA 2: TGGTGGCTACGACGGGATT
B11: UGGAUGG (DNA:RNA)
RNA: B9 RNA with A29U, U30G, C31G
DNA 1: CAATCTGAATTCCGGTCTCCC
DNA 2: TGGTGGCTACGACGGGATT
B12: UCCUGGA (DNA:RNA)
RNA: B1 RNA with C25U, A26C, U27C, G28U, U29G, G31A
DNA 1: CAATCTGAATTCCGGTCTCCC
DNA 2: TGGTGGCTACGACGGGATT
B13: UGGAGUC (DNA:RNA)
RNA: B9 RNA with A29G
DNA 1: CAATCTGAATTCCGGTCTCCC
DNA 2: TGGTGGCTACGACGGGATT
B14: UGGAUGC (DNA:RNA)
RNA: B9 RNA with A29U, U30G
DNA 1: CAATCTGAATTCCGGTCTCCC
DNA 2: TGGTGGCTACGACGGGATT
B15: UGGAUUG (DNA:RNA)
RNA: B9 RNA with A29U, C31G
DNA 1: CAATCTGAATTCCGGTCTCCC
DNA 2: TGGTGGCTACGACGGGATT
B16: UGGAUUC (DNA:RNA)
RNA: B9 RNA with A29U
DNA 1: CAATCTGAATTCCGGTCTCCC
DNA 2: TGGTGGCTACGACGGGATT
B17: UGAUGGA (DNA:RNA)
RNA: B9 RNA with G27A, A28U, A29G, U30G, C31A
DNA 1: CAATCTGAATTCCGGTCTCCC
DNA 2: TGGTGGCTACGACGGGATT
B18: UGGAUGA (DNA:RNA)
RNA: B9 RNA with A29U, U30G, C31A
DNA 1: CAATCTGAATTCCGGTCTCCC
DNA 2: TGGTGGCTACGACGGGATT
B19: ACAACCU (DNA:RNA)
RNA: B9 RNA with U25A, G26C, G27A, A29C, U30C, C31U
DNA 1: CAATCTGAATTCCGGTCTCCC
DNA 2: TGGTGGCTACGACGGGATT
B20: AGCGAAA (DNA:RNA)
RNA: B9 RNA with U25A, G27C, A28G, U30A, C31A
DNA 1: CAATCTGAATTCCGGTCTCCC
DNA 2: TGGTGGCTACGACGGGATT
B21: UUUUUGU (DNA:RNA)
RNA: B1 RNA with C25U, A26U, G28U, G31U
DNA 1: CAATCTGAATTCCGGTCTCCC
DNA 2: TGGTGGCTACGACGGGATT
B22: UCGUCCC (DNA:RNA)
RNA: B9 RNA with G26C, A28U, A29C, U30C
DNA 1: CAATCTGAATTCCGGTCTCCC
DNA 2: TGGTGGCTACGACGGGATT
B23: ACAGACA (DNA:RNA)
RNA: B1 RNA with C25A, A26C, U27A, U29A, G30C, G31A
DNA 1: CAATCTGAATTCCGGTCTCCC
DNA 2: TGGTGGCTACGACGGGATT
B24: UCACUAC (DNA:RNA)
RNA: B9 RNA with G26C, G27A, A28C, A29U, U30A
DNA 1: CAATCTGAATTCCGGTCTCCC
DNA 2: TGGTGGCTACGACGGGATT
B25: GGCAAAG (DNA:RNA)
RNA: B9 RNA with U25G, G27C, U30A, C31G
DNA 1: CAATCTGAATTCCGGTCTCCC
DNA 2: TGGTGGCTACGACGGGATT
B26: UGGAUCC (DNA:RNA)
RNA: B9 RNA with A29U, U30C
DNA 1: CAATCTGAATTCCGGTCTCCC
DNA 2: TGGTGGCTACGACGGGATT
B27: UGGAUCU (DNA:RNA)
RNA: B9 RNA with A29U, U30C, C31U
DNA 1: CAATCTGAATTCCGGTCTCCC
DNA 2: TGGTGGCTACGACGGGATT
B28: UGUCGUG (DNA:RNA)
RNA: B9 RNA with G27U, A28C, A29G, C31G
DNA 1: CAATCTGAATTCCGGTCTCCC
DNA 2: TGGTGGCTACGACGGGATT
B29: UGGAUCG (DNA:RNA)
RNA: B9 RNA with A29U, U30C, C31G
DNA 1: CAATCTGAATTCCGGTCTCCC
DNA 2: TGGTGGCTACGACGGGATT
B30: UGUCGUC (DNA:RNA)
RNA: B9 RNA with G27U, A28C, A29G
DNA 1: CAATCTGAATTCCGGTCTCCC
DNA 2: TGGTGGCTACGACGGGATT
B31: UGGAGAG (DNA:RNA)
RNA: B9 RNA with A29G, U30A, C31G
DNA 1: CAATCTGAATTCCGGTCTCCC
DNA 2: TGGTGGCTACGACGGGATT
B32: UGUCUUG (DNA:RNA)
RNA: B1 RNA with C25U, A26G, G28C, G30U
DNA 1: CAATCTGAATTCCGGTCTCCC
DNA 2: TGGTGGCTACGACGGGATT
B33: UGUUGUC (DNA:RNA)
RNA: B9 RNA with G27U, A28U, A29G
DNA 1: CAATCTGAATTCCGGTCTCCC
DNA 2: TGGTGGCTACGACGGGATT
B34: UGGAGAU (DNA:RNA)
RNA: B9 RNA with A29G, U30A, C31U
DNA 1: CAATCTGAATTCCGGTCTCCC
DNA 2: TGGTGGCTACGACGGGATT
B35: UGGAGAA (DNA:RNA)
RNA: B9 RNA with A29G, U30A, C31A
DNA 1: CAATCTGAATTCCGGTCTCCC
DNA 2: TGGTGGCTACGACGGGATT
B36: UGGAGUG (DNA:RNA)
RNA: B9 RNA with A29G, C31G
DNA 1: CAATCTGAATTCCGGTCTCCC
DNA 2: TGGTGGCTACGACGGGATT
B37: UGGAAUG (DNA:RNA)
RNA: B9 RNA with C31G
DNA 1: CAATCTGAATTCCGGTCTCCC
DNA 2: TGGTGGCTACGACGGGATT

Biological target: T1, RBFOX1 RRM
Assay: EMSA; HiTS-Eq, 1 nM pool, 10 min; buffer printed only for the single-RNA assays: 10 mM Tris pH 7.5, 150 mM NaCl, 3.4 mM EDTA, 0.001% NP-40, 30 C
Conditions: tags: His6 N-terminal (pET28a); label: 5' 32P
In short: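 Purified wild-type or mutant RbFox RRM at increasing concentrations was equilibrated with 1 nM of 5′-radiolabelled RNA carrying 7 randomized nucleotides for 10 min in 50 µL. Unbound RNA was separated by 8% native PAGE and sequenced. Relative association constants came from read-count changes of each RNA species compared with the control reaction, normalised to the cognate motif.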

Row | Binder | binding signal
1 | B1 | 0.00494 KA relative to UGCAUGU
2 | B2 | 0.00819 KA relative to UGCAUGU
3 | B3 | 0.00247 KA relative to UGCAUGU
4 | B4 | 0.00639 KA relative to UGCAUGU
5 | B5 | 0.00237 KA relative to UGCAUGU
6 | B6 | 0.0167 KA relative to UGCAUGU
7 | B7 | 0.0106 KA relative to UGCAUGU
8 | B8 | 0.0175 KA relative to UGCAUGU
9 | B9 | 0.0233 KA relative to UGCAUGU
10 | B10 | 0.0186 KA relative to UGCAUGU
11 | B11 | 0.0304 KA relative to UGCAUGU
12 | B12 | 0.00715 KA relative to UGCAUGU
13 | B13 | 0.0349 KA relative to UGCAUGU
14 | B14 | 0.0582 KA relative to UGCAUGU
15 | B15 | 0.0448 KA relative to UGCAUGU
16 | B16 | 0.0192 KA relative to UGCAUGU
17 | B17 | 0.00526 KA relative to UGCAUGU
18 | B18 | 0.0437 KA relative to UGCAUGU
19 | B19 | 0.000511 KA relative to UGCAUGU

Row | Binder | binding signal
20 | B20 | 0.0048 KA relative to UGCAUGU
21 | B21 | 0.0281 KA relative to UGCAUGU
22 | B22 | 0.00735 KA relative to UGCAUGU
23 | B23 | 0.00018 KA relative to UGCAUGU
24 | B24 | 0.000713 KA relative to UGCAUGU
25 | B25 | 0.00447 KA relative to UGCAUGU
26 | B26 | 0.0229 KA relative to UGCAUGU
27 | B27 | 0.0236 KA relative to UGCAUGU
28 | B28 | 0.0277 KA relative to UGCAUGU
29 | B29 | 0.0333 KA relative to UGCAUGU
30 | B30 | 0.0214 KA relative to UGCAUGU
31 | B31 | 0.0249 KA relative to UGCAUGU
32 | B32 | 0.0447 KA relative to UGCAUGU
33 | B33 | 0.0242 KA relative to UGCAUGU
34 | B34 | 0.0283 KA relative to UGCAUGU
35 | B35 | 0.0194 KA relative to UGCAUGU
36 | B36 | 0.0323 KA relative to UGCAUGU
37 | B37 | 0.0953 KA relative to UGCAUGU
